Inconclusive results are not listed. Entries that show only a call come without a potency. Calls of active or inactive are those of the source. Unless noted, how the calls were made is not given here.
Columns and labels:
[1] = target: Androgen receptor (Homo sapiens) (UniProt P10275); assay: qHTS assay for small molecule agonists of androgen receptor signaling (AID 588515; active means well fitted curve in the direction sought with a large enough effect in the signal ratio, with a control signal flat; the % refers to the signal ratio); conditions: AR-UAS-bla HEK293, beta-lactamase ratio, agonist 16 h; stronger effect = higher value
Outline: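 Stimulation of an AR-responsive β-lactamase reporter in GripTite HEK293 cells was measured after 16 h compound exposure at 37 °C, via CCF4 fluorescence after 2 h RT. EC50 from Hill fits, normalized to R1881 at 30 nM.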

[2] = target: Glucocorticoid receptor (Homo sapiens) (UniProt P04150); assay: qHTS assay for small molecule agonists of glucocorticoid receptor signaling (AID 588532; active means well fitted curve in the direction sought with a large enough effect in the signal ratio, with a control signal flat; the % refers to the signal ratio); conditions: HeLa MMTV-bla, beta-lactamase ratio, agonist, 18 h; activation: stronger effect = higher value, percent of dexamethasone control, DMSO zero
Outline: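 Stimulation of a glucocorticoid response element-driven beta-lactamase gene was measured in HeLa cells. Responses were scaled between DMSO basal and 0.1 uM dexamethasone, then fitted for half-maximal stimulation.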

[3] = target: Glucocorticoid receptor (Homo sapiens) (UniProt P04150); assay: qHTS assay for small molecule antagonists of glucocorticoid receptor signaling (AID 588533; active means well fitted inhibition curve with a large enough effect in the signal ratio, with a control signal flat, not every such curve was filed as active; the % refers to the signal ratio;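 further: cells stimulated with 2 nM dexamethasone as agonist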; further: potency means the concentration at half of the fitted maximal effect); conditions: HeLa MMTV-bla, GRE beta-lactamase ratio, antagonist mode, 18 h; series mostly up to 76.8 µM
Outline: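 Antagonist-mode qHTS: compound titrations added to GRE-bla HeLa cells, then dexamethasone 2 nM final; 18 h, 37 C. CCF4 FRET fluorescence normalized to dexamethasone and DMSO; IC50 from Hill fit.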

[4] = target: Peroxisome proliferator-activated receptor gamma (Homo sapiens) (UniProt P37231); assay: qHTS assay for small molecule agonists of peroxisome proliferator-activated receptor gamma signaling (AID 588536; active means well fitted curve in the direction sought with a large enough effect in the signal ratio, with a control signal flat, not every such curve was filed as active; the % refers to the signal ratio); conditions: HEK293 PPARg-UAS-bla, beta-lactamase ratio, 16 h; series mostly up to 76.7 µM
Outline: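 Using GeneBLAzer HEK293 cells, response was quantified by CCF4 fluorescence and normalized between basal DMSO (0%) and rosiglitazone 2 uM (100%); curves yielded half-maximal stimulation concentration and efficacy.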

[5] = target: Peroxisome proliferator-activated receptor gamma (Homo sapiens) (UniProt P37231); assay: qHTS assay for small molecule antagonists of peroxisome proliferator-activated receptor gamma signaling (AID 588537; active means well fitted inhibition curve with a large enough effect in the signal ratio, with a control signal flat, not every such curve was filed as active; the % refers to the signal ratio;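 further: reporter cells co-stimulated with 50 nM rosiglitazone agonist during compound treatment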); conditions: HEK293 PPARg-UAS-bla, beta-lactamase ratio, antagonist mode; series mostly up to 76.8 µM
Outline: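 HEK293 cells, PPAR-gamma-UAS-bla, 3000/well. Pre-incubation 6-6.5 h, 37 C. Compound titration with rosiglitazone 50 nM final, 16 h. CCF4 dye, 2 h RT, dual-emission fluorescence.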

[6] = qHTS assay for small molecule agonists of retinoid X receptor alpha signaling (AID 588544); conditions: HEK293T RXRa-UAS-bla, beta-lactamase reporter, 18 h; 530 nm emission
[7] = qHTS assay for small molecule agonists of the antioxidant response element (ARE) signaling pathway (AID 651741; active means well fitted activation curve with a large enough effect in the signal ratio; the % refers to the signal ratio; further: potency means the concentration at half of the fitted maximal effect); conditions: HepG2 ARE-bla reporter, beta-lactamase FRET ratio, 16 h; series mostly up to 96 µM
Outline: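 Beta-lactamase reporter expression driven by the antioxidant response element in HepG2 cells was detected by fluorescence with LiveBLAzer B/G FRET substrate (2 h, room temperature) following 16 h compound treatment at 37 C.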

[8] = qHTS assay for small molecule activators of the human pregnane X receptor (PXR) signaling pathway (AID 720659); conditions: DPX-2 HepG2 CYP3A4-luciferase, 24 h; series mostly up to 92.3 µM
[9] = target: Androgen receptor (Homo sapiens) (UniProt P10275); assay: qHTS assay for small molecule antagonists of androgen receptor signaling (AID 588516; active means well fitted curve in the direction sought with a large enough effect in the signal ratio, with a control signal flat, not every such curve was filed as active; the % refers to the signal ratio); conditions: AR-UAS-bla HEK293, beta-lactamase ratio, antagonist mode, 16 h; series mostly up to 76.8 µM
Outline: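 AR-UAS-bla-GripTite HEK 293 cells (2000/well, 5 h at 37 C) received compound titrations, then R1881 at 10 nM final; after 16 h at 37 C, CCF4 dye 2 h RT, beta-lactamase fluorescence read; IC50 from Hill fits.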

[10] = target: Thyroid hormone receptor beta (Homo sapiens) (UniProt P10828); assay: qHTS assay for small molecule antagonists of thyroid hormone receptor beta signaling (AID 588547; active means well fitted inhibition curve with a large enough effect in the signal ratio, with a control signal flat, not every such curve was filed as active; the % refers to the signal ratio;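 further: cells stimulated with 0.4 nM T3 agonist during compound exposure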); conditions: TR-UAS-bla HEK293, beta-lactamase ratio, antagonist mode, 18 h
Outline: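 TR-UAS-bla GripTite HEK293 cells in 2% charcoal/dextran FBS medium were preincubated 4 h at 37 C, given compound (0.59 nM to 92 uM) plus 0.4 nM T3 (final) for 18 h, then CCF4 for 2 h at RT; Hill fit gave IC50.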

Chain of Glucocorticoid receptor (Homo sapiens) (P04150 whole entry, looked up): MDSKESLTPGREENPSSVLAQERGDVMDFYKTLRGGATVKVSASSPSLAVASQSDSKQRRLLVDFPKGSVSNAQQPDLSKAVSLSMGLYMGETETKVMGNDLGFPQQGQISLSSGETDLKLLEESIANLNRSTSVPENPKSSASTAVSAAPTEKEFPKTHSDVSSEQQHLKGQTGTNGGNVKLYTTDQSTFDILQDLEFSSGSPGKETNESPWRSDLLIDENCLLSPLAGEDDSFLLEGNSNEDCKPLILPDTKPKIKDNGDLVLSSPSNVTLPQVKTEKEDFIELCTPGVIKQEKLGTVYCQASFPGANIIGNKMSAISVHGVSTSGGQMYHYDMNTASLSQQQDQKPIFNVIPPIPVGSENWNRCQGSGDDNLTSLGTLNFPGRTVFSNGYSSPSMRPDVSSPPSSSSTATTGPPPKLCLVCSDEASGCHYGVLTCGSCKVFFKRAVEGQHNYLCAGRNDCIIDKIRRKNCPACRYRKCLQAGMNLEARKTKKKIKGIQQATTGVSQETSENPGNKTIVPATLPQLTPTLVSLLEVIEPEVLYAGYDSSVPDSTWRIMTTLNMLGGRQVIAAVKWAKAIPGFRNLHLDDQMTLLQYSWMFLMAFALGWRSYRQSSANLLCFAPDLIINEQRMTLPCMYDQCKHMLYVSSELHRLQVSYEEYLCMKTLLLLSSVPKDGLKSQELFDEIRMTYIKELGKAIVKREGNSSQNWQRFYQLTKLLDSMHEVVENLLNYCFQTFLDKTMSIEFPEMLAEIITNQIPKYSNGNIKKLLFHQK
Chain of Androgen receptor (Homo sapiens) (P10275 whole entry, looked up): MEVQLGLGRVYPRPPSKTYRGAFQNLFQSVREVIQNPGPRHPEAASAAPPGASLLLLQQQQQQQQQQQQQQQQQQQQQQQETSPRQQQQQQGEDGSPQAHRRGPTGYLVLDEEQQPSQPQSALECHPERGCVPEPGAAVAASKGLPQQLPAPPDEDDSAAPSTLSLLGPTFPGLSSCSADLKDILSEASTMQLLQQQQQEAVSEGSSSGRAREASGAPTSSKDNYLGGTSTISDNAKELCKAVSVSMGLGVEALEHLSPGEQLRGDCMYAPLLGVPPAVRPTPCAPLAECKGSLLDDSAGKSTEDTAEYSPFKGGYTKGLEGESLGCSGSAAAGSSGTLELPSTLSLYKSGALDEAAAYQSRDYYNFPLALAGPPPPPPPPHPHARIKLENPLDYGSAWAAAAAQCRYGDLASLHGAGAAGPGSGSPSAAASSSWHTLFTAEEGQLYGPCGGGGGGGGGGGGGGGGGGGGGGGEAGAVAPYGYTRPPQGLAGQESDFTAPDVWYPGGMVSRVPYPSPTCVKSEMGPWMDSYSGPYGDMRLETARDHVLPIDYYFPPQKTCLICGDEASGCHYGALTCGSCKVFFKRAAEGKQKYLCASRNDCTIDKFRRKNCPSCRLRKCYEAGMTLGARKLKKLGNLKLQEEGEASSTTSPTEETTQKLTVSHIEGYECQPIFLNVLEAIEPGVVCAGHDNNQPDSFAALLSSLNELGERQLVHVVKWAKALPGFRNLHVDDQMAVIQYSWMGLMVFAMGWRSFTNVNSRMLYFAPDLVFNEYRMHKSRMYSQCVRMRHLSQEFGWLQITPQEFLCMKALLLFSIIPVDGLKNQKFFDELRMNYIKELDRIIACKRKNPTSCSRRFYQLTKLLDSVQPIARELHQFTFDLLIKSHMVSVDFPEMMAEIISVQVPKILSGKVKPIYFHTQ
Chain of Thyroid hormone receptor beta (Homo sapiens) (P10828 whole entry, looked up): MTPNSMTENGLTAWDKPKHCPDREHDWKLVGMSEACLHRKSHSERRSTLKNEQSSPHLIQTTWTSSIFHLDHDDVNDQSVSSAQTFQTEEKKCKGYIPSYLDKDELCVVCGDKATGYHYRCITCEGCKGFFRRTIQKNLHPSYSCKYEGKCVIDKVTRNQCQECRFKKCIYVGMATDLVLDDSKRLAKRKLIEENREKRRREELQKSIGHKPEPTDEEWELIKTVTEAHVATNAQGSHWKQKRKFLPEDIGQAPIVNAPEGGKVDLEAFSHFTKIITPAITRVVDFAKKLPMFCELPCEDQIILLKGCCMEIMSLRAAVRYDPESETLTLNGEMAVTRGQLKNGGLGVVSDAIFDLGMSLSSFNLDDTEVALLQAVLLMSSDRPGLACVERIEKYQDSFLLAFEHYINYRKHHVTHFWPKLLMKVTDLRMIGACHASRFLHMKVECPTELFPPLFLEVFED
Chain of Peroxisome proliferator-activated receptor gamma (Homo sapiens) (P37231 whole entry, looked up): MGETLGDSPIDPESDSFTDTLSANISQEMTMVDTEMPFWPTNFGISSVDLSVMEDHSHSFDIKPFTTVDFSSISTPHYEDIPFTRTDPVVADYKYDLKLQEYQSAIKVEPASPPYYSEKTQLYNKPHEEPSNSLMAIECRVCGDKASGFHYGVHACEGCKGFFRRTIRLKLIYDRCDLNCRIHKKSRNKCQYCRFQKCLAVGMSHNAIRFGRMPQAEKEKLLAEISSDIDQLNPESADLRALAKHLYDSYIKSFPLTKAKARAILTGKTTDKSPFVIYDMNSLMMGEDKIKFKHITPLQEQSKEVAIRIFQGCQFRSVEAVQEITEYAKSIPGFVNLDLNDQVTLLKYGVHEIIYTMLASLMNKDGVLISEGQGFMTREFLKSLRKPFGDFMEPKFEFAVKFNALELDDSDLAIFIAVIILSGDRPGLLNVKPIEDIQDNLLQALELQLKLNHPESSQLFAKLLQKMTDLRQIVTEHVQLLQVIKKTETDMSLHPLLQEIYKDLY

## O=C1C=CC(=O)c2ccccc21
[1]
  activation: 0.338% (inactive)
[2]
  activation: 0.432% (inactive)
[3]
  Potency: inactive
[4]
  Potency: inactive
[5]
  Potency: inactive
[6]
  max response: 12.1%
[7]
  Potency: 54.5 µM (active)
[8]
  outcome: inactive

## CCCOc1nn(C(=O)NS(=O)(=O)c2ccccc2C(=O)OC)c(=O)n1C
[1]
  activation: 9.43% (inactive)
[9]
  Potency: inactive
[2]
  activation: -2.11% (inactive)
[3]
  Potency: inactive
[4]
  Potency: inactive
[5]
  Potency: inactive
[10]
  activity change % (negative = inhibition): 10.6% (inactive)
[7]
  Potency: inactive
[8]
  outcome: inactive

## c1ccc2c(c1)c1cccc3ccc4cccc2c4c31
[1]
  activation: 7.55% (inactive)
[7]
  Potency: 6.86 µM (active)

## C[N+]1(C)CCCCC1
[1]
  activation: 4.04% (inactive)
[9]
  Potency: inactive
[4]
  Potency: inactive
[5]
  Potency: inactive
[6]
  max response: -8.78%
[10]
  activity change % (negative = inhibition): 2.54% (inactive)
[8]
  outcome: inactive

## CCOP(=S)(OCC)SC(CCl)N1C(=O)c2ccccc2C1=O (stereo unspecified)
[1]
  activation: -16.4% (inactive)
[9]
  Potency: inactive
[10]
  activity change % (negative = inhibition): 7.21% (inactive)

## ClC1=C(Cl)[C@@]2(Cl)[C@H]3C[C@@H](Cl)[C@H](Cl)[C@H]3[C@@]1(Cl)C2(Cl)Cl
[1]
  activation: -0.104% (inactive)
[9]
  Potency: inactive
[2]
  activation: -9.73% (inactive)
[7]
  Potency: 24.3 µM (active)

## O=[N+]([O-])c1ccc2ccc3cccc4ccc1c2c34
[1]
  activation: -12% (inactive)
[2]
  activation: -22% (inactive)
[5]
  Potency: inactive
[6]
  max response: 19.4%
[10]
  activity change % (negative = inhibition): -20.5% (inactive)
[7]
  Potency: 4.33 µM (active)
[8]
  outcome: inactive

## N#CCNC(=O)c1cnccc1C(F)(F)F
[1]
  activation: 4.4% (inactive)
[9]
  Potency: inactive
[3]
  Potency: inactive
[4]
  Potency: inactive
[5]
  Potency: inactive
[6]
  max response: -4.19%
[7]
  Potency: inactive
[8]
  outcome: inactive

## COC(C)(C)CCC[C@H](C)C/C=C/C(C)=C/C(=O)OC(C)C
[1]
  activation: -8.45% (inactive)
[10]
  activity change % (negative = inhibition): -10.3% (inactive)
[7]
  Potency: 68.6 µM (active)

## CCNS(=O)(=O)C(F)(F)C(F)(F)C(F)(F)C(F)(F)C(F)(F)C(F)(F)C(F)(F)C(F)(F)F
[1]
  activation: 7.01% (inactive)
[4]
  Potency: inactive
[5]
  Potency: inactive
[6]
  max response: -3.73%
[10]
  activity change % (negative = inhibition): 23.1% (inactive)
[8]
  outcome: inactive

## O=C(NC(=O)c1c(F)cccc1F)Nc1cc(Cl)c(OC(F)(F)C(F)F)c(Cl)c1
[1]
  activation: 7.72% (inactive)
[2]
  activation: 12.6% (inactive)
[4]
  Potency: inactive
[5]
  Potency: inactive
[10]
  activity change % (negative = inhibition): -14.9% (inactive)

## COP(=O)(OC)Oc1nc(Cl)c(Cl)cc1Cl
[9]
  Potency: inactive
[3]
  Potency: inactive
[6]
  max response: 28.3%
[10]
  activity change % (negative = inhibition): -14.5% (inactive)
[8]
  outcome: inactive

## CC(C)=C[C@@H]1[C@@H](C(=O)OCN2C(=O)C3=C(CCCC3)C2=O)C1(C)C
[1]
  activation: 0.858% (inactive)
[2]
  activation: 11.7% (inactive)
[10]
  activity change % (negative = inhibition): 7.01% (inactive)
[7]
  Potency: 54.5 µM (active)

## C=CC(=O)OCC(CC)(COC(=O)C=C)COC(=O)C=C
[1]
  activation: -16.7% (inactive)
[2]
  activation: -13.7% (inactive)
[3]
  Potency: 44.7 µM (active)

## Cc1ccccc1CO[C@@H]1C[C@@]2(C(C)C)CC[C@]1(C)O2
[1]
  activation: -0.477% (inactive)
[9]
  Potency: inactive
[4]
  Potency: inactive
[5]
  Potency: inactive
[7]
  Potency: inactive

## CCCCC(O)(Cn1cncn1)c1ccc(Cl)cc1Cl (stereo unspecified)
[1]
  activation: -10.4% (inactive)
[3]
  Potency: inactive

## CCCCOC(=O)c1ccccc1C(=O)O
[1]
  activation: 5.7% (inactive)
[4]
  Potency: inactive
[5]
  Potency: inactive
[6]
  max response: -15.3%
[10]
  activity change % (negative = inhibition): 6.47% (inactive)
[8]
  outcome: inactive

## COP(=O)(OC)SCn1c(=O)oc2cc(Cl)cnc21
[1]
  activation: 7.35% (inactive)
[9]
  Potency: inactive
[3]
  Potency: inactive
[4]
  Potency: inactive
[7]
  Potency: 27.3 µM (active)
[8]
  outcome: inactive

## COC(=O)c1c(C(F)F)nc(C(F)(F)F)c(C2=NCCS2)c1CC(C)C
[1]
  activation: -1.74% (inactive)
[9]
  Potency: inactive
[4]
  Potency: inactive
[10]
  activity change % (negative = inhibition): -8.88% (inactive)

## N#Cc1cc(I)c(O)c(I)c1
[1]
  activation: 6.03% (inactive)
[9]
  Potency: inactive
[6]
  max response: 19.3%
[8]
  outcome: inactive

## CCCCCCCCCCCCC1=C(OC(C)=O)C(=O)c2ccccc2C1=O
[1]
  activation: -4.72% (inactive)
[8]
  outcome: inactive

## O=CNC(N1CCN(C(NC=O)C(Cl)(Cl)Cl)CC1)C(Cl)(Cl)Cl (stereo unspecified)
[1]
  activation: 14.6% (inactive)
[3]
  Potency: inactive
[4]
  Potency: inactive
[5]
  Potency: inactive
[6]
  max response: -14.2%
[10]
  activity change % (negative = inhibition): -18.1% (inactive)

## COc1ccc(/C(=C/C(=O)N2CCOCC2)c2ccc(Cl)cc2)cc1OC
[1]
  activation: -2.83% (inactive)
[9]
  Potency: inactive
[3]
  Potency: inactive
[4]
  Potency: inactive
[5]
  Potency: inactive
[6]
  max response: 28.2%

## CC(Oc1cccc(Cl)c1)C(=O)O (stereo unspecified)
[2]
  activation: -9.84% (inactive)
[3]
  Potency: inactive
[4]
  Potency: inactive
[5]
  Potency: inactive
[6]
  max response: -3.83%
[7]
  Potency: inactive
[8]
  outcome: inactive

## CCNc1nc(NC(C)C)nc(SC)n1
[1]
  activation: -1.4% (inactive)
[9]
  Potency: inactive
[4]
  Potency: inactive
[5]
  Potency: inactive
[6]
  max response: -4.47%
[10]
  activity change % (negative = inhibition): 5.24% (inactive)
[7]
  Potency: inactive

## O=C(NC(=O)c1c(F)cccc1F)Nc1cc(Cl)c(OC(F)(F)C(F)C(F)(F)F)c(Cl)c1F (stereo unspecified)
[1]
  activation: -3.76% (inactive)
[9]
  Potency: inactive
[4]
  Potency: inactive
[5]
  Potency: inactive
[6]
  max response: 23%
[10]
  activity change % (negative = inhibition): 12.6% (inactive)
[7]
  Potency: 30.6 µM (active)

Source: PubChem BioAssay (NCATS)
